# Source: the supplement of paper PMC8728848
# The entries come from a sample that favours the strongest signals as a whole.
# How the values were obtained:
# Assay in all cases: glycan array binding signal (z-score within array); higher = stronger binding
# Conditions in all cases: glycan notation: IUPAC condensed, linker removed
# [1] = target: Fuc(a1-2)Gal(b1-3)[Fuc(a1-4)]GlcNAc(b1-3)[Fuc(a1-3)[Gal(b1-4)]GlcNAc(b1-6)]Gal(b1-4)Glc
# In short: (§1)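 Columns mapping to the same glycan were averaged after glycan names were converted to IUPAC-condensed notation. The data come from 3228 arrays in the Consortium for Functional Glycomics database, limited to those with an available protein sequence. Binding is reported as a within-array Z-score averaged across arrays of one protein sequence and across linkers.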
# [2] = target: Fuc(a1-2)Gal(b1-4)GlcNAc6S
# In short: as §1
# Fuc(a1-2)[Gal(a1-3)]Gal = target: Fuc(a1-2)[Gal(a1-3)]Gal
# In short: as §1
# [3] = target: Fuc(a1-3)[Gal(b1-4)]GlcNAc(b1-2)Man(a1-3)[Fuc(a1-3)[Gal(b1-4)]GlcNAc(b1-2)Man(a1-6)]Man(b1-4)GlcNAc(b1-4)GlcNAc
# In short: as §1
# [4] = target: Gal(a1-3)Gal(b1-4)[Fuc(a1-3)]GlcNAc(b1-2)Man(a1-3)[Gal(a1-3)Gal(b1-4)[Fuc(a1-3)]GlcNAc(b1-2)Man(a1-6)]Man(b1-4)GlcNAc(b1-4)GlcNAc
# In short: as §1
# [5] = target: Gal(a1-4)Gal(b1-4)GlcNAc(b1-2)Man(a1-3)[Gal(a1-4)Gal(b1-4)GlcNAc(b1-2)Man(a1-6)]Man(b1-4)GlcNAc(b1-4)GlcNAc
# In short: as §1
# Gal(b1-3)Gal = target: Gal(b1-3)Gal
# In short: as §1
# [6] = target: Gal(b1-3)GalNAc(a1-3)[Fuc(a1-2)]Gal(b1-4)Glc
# In short: as §1
# [7] = target: Gal(b1-3)GlcNAc(b1-2)Man(a1-3)[Gal(b1-3)GlcNAc(b1-2)Man(a1-6)]Man(b1-4)GlcNAc(b1-4)GlcNAc
# In short: as §1
# [8] = target: Gal(b1-3)GlcNAc(b1-3)Gal(b1-4)Glc
# In short: as §1
# [9] = target: Gal(b1-4)GlcNAc(b1-2)Man(a1-3)[Man(a1-6)]Man(b1-4)GlcNAc(b1-4)GlcNAc
# In short: as §1
# [10] = target: Gal(b1-4)GlcNAc(b1-2)[Gal(b1-4)GlcNAc(b1-4)]Man(a1-3)[Gal(b1-4)GlcNAc(b1-2)Man(a1-6)]Man(b1-4)GlcNAc(b1-4)GlcNAc
# In short: as §1
# Gal6S(b1-4)Glc6S = target: Gal6S(b1-4)Glc6S
# In short: as §1
# GlcNAc(b1-3)Gal = target: GlcNAc(b1-3)Gal
# In short: as §1
# [11] = target: Man(a1-2)Man(a1-2)Man(a1-3)Man
# In short: as §1
# [12] = target: Man(a1-2)Man(a1-2)Man(a1-6)[Man(a1-3)]Man
# In short: as §1
# Man(a1-2)Man(a1-3)Man = target: Man(a1-2)Man(a1-3)Man
# In short: as §1
# [13] = target: Man(a1-2)Man(a1-3)[Man(a1-2)Man(a1-6)]Man
# In short: as §1
# [14] = target: Man(a1-2)Man(a1-3)[Man(a1-2)Man(a1-6)]Man(a1-6)[Man(a1-2)Man(a1-2)Man(a1-3)]Man
# In short: as §1
# [15] = target: Man(a1-2)Man(a1-6)[Man(a1-3)]Man(a1-6)[Man(a1-2)Man(a1-2)Man(a1-3)]Man
# In short: as §1
# Man(a1-3)[Man(a1-6)]Man = target: Man(a1-3)[Man(a1-6)]Man
# In short: as §1
# [16] = target: Man(a1-3)[Man(a1-6)]Man(b1-4)GlcNAc(b1-4)GlcNAc
# In short: as §1
# [17] = target: Neu5Ac(a2-3)Gal(b1-3)[Fuc(a1-4)]GlcNAc
# In short: as §1
# [18] = target: Neu5Ac(a2-3)Gal(b1-4)GlcNAc
# In short: as §1
# [19] = target: Neu5Ac(a2-3)Gal(b1-4)[Fuc(a1-3)]GlcNAc(b1-3)Gal
# In short: as §1
# [20] = target: Neu5Ac(a2-3)[GalNAc(b1-4)]Gal(b1-4)Glc
# In short: as §1
# [21] = target: Neu5Ac(a2-6)Gal(b1-4)GlcNAc(b1-2)Man(a1-6)Man(b1-4)GlcNAc(b1-4)GlcNAc
# In short: as §1
# [22] = target: Neu5Ac(a2-6)Gal(b1-4)GlcNAc(b1-3)Gal(b1-4)GlcNAc(b1-3)Gal(b1-4)GlcNAc
# In short: as §1
# [23] = target: Neu5Ac(b2-6)Gal(b1-4)GlcNAc
# In short: as §1
# [24] = target: Neu5Gc(a2-3)Gal(b1-3)[Fuc(a1-4)]GlcNAc
# In short: as §1
# [25] = target: Neu5Gc(a2-3)Gal(b1-4)[Fuc(a1-3)]GlcNAc
# In short: as §1
binder,measurement,setting,value
"ZG-16 (Homo sapiens), O60844 (protein) IQARSSSYSGEYGSGGGKRFSHSGNQLDGPITALRVRVNTYYIVGLQVRYGKVWSDYVGGRNGDLEEIFLHPGESVIQVSGKYKWYLKKLVFVTDKGRYLSFGKDSGTSFNAVPLHPNTVLRFISGRSGSLIDAIGLHWDVYPTSCSRCSRGSDDDDKAEPRGPTIKPCPPCKCPAPNLLGGPSVFIFPPKIKDVLMISLSPIVTCVVVDVSEDDPDVQISWFVNNVEVHTAQTQTHREDYNSTLRVVSALPIQHQDWMSGKEFKCKVNNKDLPAPIERTISKPKGSVRAPQVYVLPPPEEEMTKKQVTLTCMVTDFMPEDIYVEWTNNGKTELNYKNTEPVLDSDGSYFMYSKLRVEKKNWVERNSYSCSVVHEGLHNHHTTKSFSRTPGKRTYHHHHHHARKLTR",glycan array binding signal (z-score),[1],-0.196
same,glycan array binding signal (z-score),[2],-0.185
same,glycan array binding signal (z-score),Fuc(a1-2)[Gal(a1-3)]Gal,-0.217
same,glycan array binding signal (z-score),[3],0.273
same,glycan array binding signal (z-score),[4],-0.158
same,glycan array binding signal (z-score),[5],-0.205
same,glycan array binding signal (z-score),Gal(b1-3)Gal,-0.222
same,glycan array binding signal (z-score),[6],-0.193
same,glycan array binding signal (z-score),[7],-0.189
same,glycan array binding signal (z-score),[8],-0.226
same,glycan array binding signal (z-score),[9],-0.146
same,glycan array binding signal (z-score),[10],-0.166
same,glycan array binding signal (z-score),Gal6S(b1-4)Glc6S,-0.16
same,glycan array binding signal (z-score),GlcNAc(b1-3)Gal,-0.231
same,glycan array binding signal (z-score),[11],8.34
same,glycan array binding signal (z-score),[12],5.61
same,glycan array binding signal (z-score),Man(a1-2)Man(a1-3)Man,9.52
same,glycan array binding signal (z-score),[13],3.69
same,glycan array binding signal (z-score),[14],1.94
same,glycan array binding signal (z-score),[15],5.95
same,glycan array binding signal (z-score),Man(a1-3)[Man(a1-6)]Man,4.25
same,glycan array binding signal (z-score),[16],-0.183
same,glycan array binding signal (z-score),[17],-0.202
same,glycan array binding signal (z-score),[18],-0.209
same,glycan array binding signal (z-score),[19],-0.127
same,glycan array binding signal (z-score),[20],-0.21
same,glycan array binding signal (z-score),[21],-0.209
same,glycan array binding signal (z-score),[22],-0.182
same,glycan array binding signal (z-score),[23],-0.221
same,glycan array binding signal (z-score),[24],-0.132
same,glycan array binding signal (z-score),[25],-0.11
